# Bioassay records deposited in PubChem by National Center for Advancing Translational Sciences (NCATS).
# D1 agonist = human D1 receptor agonism; P21728; HEK293 T-REx D1 cells, calcium flux, agonist mode; activation, % at 2 µM; 1% of 360,000 active; note: 0% is about no effect
#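 Tetracycline-induced HEK293 TREx D1 cells, force-coupled to calcium signalling, were dye-loaded with a no-wash calcium kit. Compound was pin-added after a 10 s baseline. Fluorescence was read kinetically at 1 cycle/s for 180 s, with calcium rises flagged as agonism.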
# GRP78 ERSR act = inducers of ER stress response in human glioma cells. Potency, µM, for the others: top-dose activation, usual class: activators. 0.02% of 420,000 active. AID 602332. U87-MG GRP78 promoter luciferase reporter, 16 h; active = well fitted activation curve with a large enough effect; note: potency is the fitted concentration of half-maximal effect; series mostly up to about 76 µM; % of control where 0% means no effect; nearly all actives have a fitted effect of over 35% in size
#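 Stably transfected U87-MG glioma cells carrying a GRP78-based luciferase sensor; 16 h compound incubation. Luminescence end-point read 10 min after Bright-Glo addition at room temperature.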
# TRHR ag = agonists of human TRH receptor; 0.18% of 360,000 active; activation, % at 2 µM; TRHR cells, calcium flux fluo-8, FDSS agonist mode; P34981; note: 0% is about no effect
# Target sequence (P34981 whole entry, looked up): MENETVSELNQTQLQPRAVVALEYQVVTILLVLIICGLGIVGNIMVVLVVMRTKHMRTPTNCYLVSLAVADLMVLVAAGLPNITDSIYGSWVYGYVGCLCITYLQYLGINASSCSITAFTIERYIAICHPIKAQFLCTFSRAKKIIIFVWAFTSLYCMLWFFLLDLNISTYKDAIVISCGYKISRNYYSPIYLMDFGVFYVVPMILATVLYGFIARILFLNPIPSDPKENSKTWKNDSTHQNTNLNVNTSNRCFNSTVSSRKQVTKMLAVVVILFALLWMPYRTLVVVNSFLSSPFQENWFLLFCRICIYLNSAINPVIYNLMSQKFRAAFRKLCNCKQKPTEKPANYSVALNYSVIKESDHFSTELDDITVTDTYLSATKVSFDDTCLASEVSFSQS
#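 TRHR-expressing cells loaded with fluo-8 calcium dye; 23 nL library compound pin-transferred, kinetic FDSS fluorescence (Ex 480/Em 530) recorded about 180 s for agonist-induced calcium release, before a 10 nM TRH EC20 addition for potentiator mode.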
# D1 PAM = potentiators of human D1 dopamine receptor | HEK293 TREx D1 cells, calcium flux, dopamine EC20 potentiation | P21728 | potentiation, % at 10 µM | 0.036% of 360,000 active | AID 504651; in the data active = potentiation above about 30%; note: 0% is about no effect
# D1 antag = blocks dopamine activation of the human D1 receptor; P21728; HEK293 TREx D1 cells, calcium flux, dopamine EC80; hits give low values; activity change, negative = inhibition, % at 10 µM; 3.2% of 360,000 active; in the data active = activity change below about -30%; note: % is set by controls: 0 for no effect and ±100 for the full control effect
#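 Using tetracycline-induced force-coupled D1 Hek293 cells and a calcium dye, signals were followed for 180 s after compound, then for 180 s after EC80 dopamine, to detect inhibitors.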
# TRHR enhancer = allosteric enhancers of human TRH receptor; TRHR cells, fluo-8 calcium fluorescence, EC20 TRH enhancement; enhancement, % at 2 µM; 0.66% of 360,000 active; in the data active = enhancement above about 30%; note: 0% is about no effect
#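 TRHR-expressing cells loaded with fluo-8 calcium dye were read kinetically (ex 480/em 530) during compound addition, then stimulated with an EC20 of TRH (10 nM final). Enhancement of the Gq-mediated intracellular calcium response was scored.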
# * hit, by the source's call; . = not tested or not shown; ! = repeats disagree. Only some compounds are listed: those with a hit (about 4% of all), similar ones and a draw of the others. Cut-off read from the data, not from the text of the source, unless noted: active = activation above about 30%; inactive = the rest.
SMILES,D1 agonist,GRP78 ERSR act,TRHR ag,D1 PAM,D1 antag,TRHR enhancer
Cc1cc(=O)oc2c(O)c(O)ccc12,.,28µM*,.,.,.,.
Cc1cccc(NC(=O)Cn2c(=O)n(Cc3ccc(C(=O)NCc4ccc5c(c4)OCO5)cc3)c(=O)c3ccccc32)c1,10,-2%,4,0,1,7
COc1ccc(CN2CCC(C)(Oc3ccc(C(C)=O)cc3)C2)c2ccccc12 (configuration not stated),.,-5%,.,.,.,.
O=C(Nc1ccc(Cl)cc1)Nc1ccccc1NS(=O)(=O)c1cccs1,21,-3%,0,-13,-33*,-5
COc1cc(OC)c(C2=Nc3ccc(Br)cc3C(c3ccccc3)N2CC(=O)NN)cc1OC (configuration not stated),5,-6%,-1,-3,-3,16
CCOC(=O)N1CCN(C(=O)CSc2ccc3nnc(-c4ccncc4)n3n2)CC1,0,-2%,0,-1,6,0
O=C(O)c1ccc(N/N=C/C=C/c2ccc([N+](=O)[O-])o2)cc1,56*,13%,27,1,-5,8
O/N=C(\c1ccc(Cl)cc1)c1cc2ccccc2o1,32*,-3%,1,-3,-16,-1
O=C(N/N=C(\c1ccccc1)c1cccnc1)c1ccc(O)cc1,6,-1%,0,-2,4,3
COc1ccc(CCNC(=O)c2ccccc2OCc2c(C)noc2C)cc1,0,0%,0,-14,27,-2
COCCN(CC(=O)NCC1CCCO1)C(=O)CCC(=O)Nc1cc(C)ccn1 (configuration not stated),2,-1%,0,-4,-37*,0
Cc1c(N=C2N=C(NC(=O)c3cccs3)c3ccccc32)c(=O)n(-c2ccccc2)n1C,41*,-6%,16,-5,-16,-6
O=C(Cn1c(=O)oc2cc(S(=O)(=O)N3CCCC3)ccc21)N1CCN(C2CCCCC2)CC1,0,-3%,0,-4,-10,-1
CC(C)c1ccc(NC(=O)C2CCCN2S(=O)(=O)c2ccccc2F)cc1 (configuration not stated),5,1%,1,-10,-34*,8
COCCCNC(=S)N1CCN(c2ccc([N+](=O)[O-])cc2)CC1,8,-4%,0,-4,-33*,0
C=C1CC(Cn2cc(Br)c(=O)[nH]c2=O)(c2ccc(-c3ccccc3)cc2)OC1=O (configuration not stated),.,-12%,.,.,.,.
CC(=O)c1ccccc1OCCOCCOc1ccccc1C(C)=O,25,-6%,1,-7,-34*,-1
CCOC(=O)c1sc(=S)[nH]c1C,.,-3%,.,.,.,.
CC(=O)c1cn(C2OC(CO)C3OC(C)(C)OC32)c(=O)n(C)c1=O (configuration not stated),.,-3%,.,.,.,.
CCOC(=O)C1CCN(C(=O)CN2c3ccc(CC)cc3-c3ccccc3S2(=O)=O)CC1,6,8%,-3,-1,-33*,8
CC(=Nc1ccc(O)cc1)c1sc2ccccc2c1O,53*,4%,13,1,0,13
Cc1c(Cl)cccc1NC(=S)N1CCN(c2ccccn2)CC1,0,-2%,2,-6,7,11
COc1ccccc1N1CCN(S(=O)(=O)c2ccccc2F)CC1,16,-3%,0,9,-32*,-2
O=C(Nc1ccccc1F)c1ccc(-c2ccccc2)s1,9,-2%,2,-2,-26,-1
Cc1c(C(=O)N2CCCCC2)c(S(=O)(=O)N2CCN(c3ccc(Cl)cc3)CC2)c(C)n1C,7,-2%,-1,-10,-32*,-1
SMILES,D1 agonist,GRP78 ERSR act,TRHR ag,D1 PAM,D1 antag,TRHR enhancer
CC(=O)c1c(C)[nH]c(C(=O)NC(C)c2ccccc2)c1C (configuration not stated),3,-2%,0,-6,-33*,-4
CCOC(=O)N1CCN(S(=O)(=O)c2ccc(C(=O)N(CCN(CC)CC)c3nc4c(C)cccc4s3)cc2)CC1,12,-4%,0,-3,2,-2
FC(F)(F)c1cccc(NC(=S)NNC(=S)Nc2cccc(C(F)(F)F)c2)c1,2,.,0,-5,-34*,-3
O=S(=O)(CCN1CCN(c2ccccc2O)CC1)c1cc(Cl)ccc1Cl,-1,-3%,1,-6,2,7
COc1ccc(NC(=O)CSc2nc3sc(C)cc3c(=O)n2C)cc1,5,-3%,0,-4,-34*,2
COc1ccc(S(=O)(=O)N2CCN(C(=O)c3ccccn3)CC2)cc1,1,2%,0,7,1,2
CCCNC(=O)c1ccc2c(=O)c(O)c(-c3cccc(Br)c3)[nH]c2c1,6,-8%,-1,-8,-36*,5
COc1ccc(OC)c(C2/C(=C(/O)c3cnn(-c4ccccc4)c3C)C(=O)C(=O)N2CCN(C)C)c1 (configuration not stated),6,1%,-1,-11,-28,1
COc1cc(CC(=O)OCC(=O)NCc2ccc(C)cc2)cc(OC)c1OC,2,-5%,0,6,21,-3
COc1ccc(C(=O)N/N=C/c2ccc(OC)c(OS(=O)(=O)c3ccccc3)c2)cc1,1,-3%,0,2,-7,-5
Cc1cccc(CNc2nc(-c3cccc(NS(C)(=O)=O)c3)nc3ccccc23)c1,.,-8%,.,.,.,.
Cc1cccc(Nc2c(-c3ccc(N4CCOCC4)cc3)nc3ncccn23)c1,2,-1%,1,-3,1,-4
Cc1ccc(-n2ncc(C(=O)NCCN3CCC(Cc4ccccc4)CC3)c2C2CCN(C(=O)OC(C)(C)C)CC2)cc1,56*,-10%,-1,1,-10,18
Cn1cccc1/C=C(/C#N)C(N)=S,2,-1%,-2,-4,-49*,-26
CCn1c(=N)n(CCOc2ccc(Br)cc2)c2ccccc21,89*,-11%,3,4,-26,12
O=C(CSc1nnnn1-c1cccc(Cl)c1)Nc1ccc2c(c1)CCC2,5,.,0,8,17,12
